Set-up in all cases: scale not given: direction of the effect not stated beside the values
Test [1] concerns the target Protein translocase subunit SecA (Escherichia coli (strain K12)) (UniProt P10408). The test can be described thus: Assay to Identify E. coli SecA ATPase Inhibitors. The format is functional. The conditions noted are these: 30 µM.
The target of test [2] is T1, Ubiquitin-activating enzyme e1, putative (Leishmania donovani (strain BPK282A1)) (UniProt E9BSI1).
T1 sequence (whole entry): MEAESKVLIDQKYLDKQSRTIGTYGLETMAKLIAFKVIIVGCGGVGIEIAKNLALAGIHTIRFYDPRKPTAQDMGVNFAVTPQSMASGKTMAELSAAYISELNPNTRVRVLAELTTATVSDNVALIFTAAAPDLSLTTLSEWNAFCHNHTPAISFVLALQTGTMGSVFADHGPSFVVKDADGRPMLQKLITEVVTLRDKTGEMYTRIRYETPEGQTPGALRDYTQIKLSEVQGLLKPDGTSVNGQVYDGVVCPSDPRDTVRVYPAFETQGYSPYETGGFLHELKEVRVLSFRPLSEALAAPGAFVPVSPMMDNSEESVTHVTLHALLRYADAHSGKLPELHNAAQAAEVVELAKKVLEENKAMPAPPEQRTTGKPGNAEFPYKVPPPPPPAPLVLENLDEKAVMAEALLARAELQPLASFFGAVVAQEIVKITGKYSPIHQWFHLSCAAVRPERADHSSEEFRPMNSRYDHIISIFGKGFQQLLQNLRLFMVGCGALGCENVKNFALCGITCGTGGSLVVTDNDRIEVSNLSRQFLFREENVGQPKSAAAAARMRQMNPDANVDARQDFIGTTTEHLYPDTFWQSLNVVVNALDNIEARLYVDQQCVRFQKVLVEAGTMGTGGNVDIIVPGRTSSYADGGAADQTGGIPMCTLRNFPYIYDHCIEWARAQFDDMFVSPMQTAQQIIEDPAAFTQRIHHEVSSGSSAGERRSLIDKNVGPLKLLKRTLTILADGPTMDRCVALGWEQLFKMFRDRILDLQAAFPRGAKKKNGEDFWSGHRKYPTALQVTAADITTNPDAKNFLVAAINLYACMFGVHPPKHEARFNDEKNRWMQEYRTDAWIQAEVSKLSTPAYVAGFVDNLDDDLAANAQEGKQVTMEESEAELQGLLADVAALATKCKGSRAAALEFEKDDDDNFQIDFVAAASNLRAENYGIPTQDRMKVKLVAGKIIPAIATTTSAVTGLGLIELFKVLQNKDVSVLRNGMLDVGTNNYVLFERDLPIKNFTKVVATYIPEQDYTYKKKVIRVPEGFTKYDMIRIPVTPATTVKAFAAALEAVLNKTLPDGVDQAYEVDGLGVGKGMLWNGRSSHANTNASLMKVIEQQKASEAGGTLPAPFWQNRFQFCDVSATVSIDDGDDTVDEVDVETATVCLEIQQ
The test can be described thus: Leishmania donovani Ubiquitin Activating Enzyme (LdE1). The format is functional. The conditions noted are these: 30 µM.

Test [3] concerns the target AMP-activated protein kinase, AMPK (Homo sapiens) (UniProt P54646+O43741+P54619+Q9UGJ0+Q9Y478+Q13131+Q9UGI9). Put plainly: AMP-dependent Kinase enzyme assay. An in vitro enzyme assay that detects ADP turnover that is directly proportional to AMPK activity. This uses naive AMPK that is activated during the assay with MK-8722. The format is functional. The conditions noted are these: 30 µM.

Test [4] has as its target Sialic acid-binding Ig-like lectin 9 (Homo sapiens) (UniProt Q9Y336). Put plainly: Hs-Siglec9 ALPHAscreen SOP 20170721. The conditions noted are these: 10 µM.
The subject of another test is Trypanosoma cruzi. Put plainly: Trypanosoma cruzi phosphomannomutase and mannose-1-phosphate guanylyltransferase assay. The test is classed as functional. The conditions noted are these: 10 µM.
The target of test [5] is T2, Arginase-2, mitochondrial (Homo sapiens) (UniProt P78540).
T2 sequence (whole entry): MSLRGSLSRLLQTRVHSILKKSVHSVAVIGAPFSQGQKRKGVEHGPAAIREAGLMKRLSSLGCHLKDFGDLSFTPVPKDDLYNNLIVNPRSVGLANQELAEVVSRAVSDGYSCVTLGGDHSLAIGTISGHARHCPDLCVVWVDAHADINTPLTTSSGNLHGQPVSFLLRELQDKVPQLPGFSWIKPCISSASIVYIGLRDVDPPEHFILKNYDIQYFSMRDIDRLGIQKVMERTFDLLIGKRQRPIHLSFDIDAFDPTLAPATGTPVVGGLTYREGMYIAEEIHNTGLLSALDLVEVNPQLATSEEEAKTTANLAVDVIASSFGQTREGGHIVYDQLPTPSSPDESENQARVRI
Put plainly: in vitro enzyme assay to detect the production of urea directly proportional to the activity of Arginase II. Note: in the data most compounds retested in dose-response had high values. The format is functional. The conditions noted are these: 33.3 µM.

The target of test [6] is T3, Proteasome subunit beta (Trypanosoma cruzi) (UniProt O96673).
T3 sequence (whole entry): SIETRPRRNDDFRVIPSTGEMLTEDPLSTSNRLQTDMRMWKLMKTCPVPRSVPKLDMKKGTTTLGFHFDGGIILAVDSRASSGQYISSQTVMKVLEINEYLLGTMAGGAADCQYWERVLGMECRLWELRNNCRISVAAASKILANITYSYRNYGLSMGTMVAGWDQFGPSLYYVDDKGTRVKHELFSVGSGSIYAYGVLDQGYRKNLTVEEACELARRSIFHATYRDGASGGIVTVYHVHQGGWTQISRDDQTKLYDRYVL
The test can be described thus: Trypanosoma cruzi proteasome chymotrypsin-like activity (TcProtChymo) assay. Note: in the data most compounds retested in dose-response had high values. The format is functional. The conditions noted are these: 9.37 µM.

A further test is filed under the species Homo sapiens. The test can be described thus: To identify inhibition of the IFN signalling (Jak-Stat) pathway via expression of an eGFP reporter gene under the control of an IFN-stimulated response element (ISRE) containing MxA promoter. The conditions noted are these: 30 µM. The test is classed as functional.
The target of test [7] is T4, Tyrosyl-tRNA synthetase, putative (Trypanosoma cruzi (strain CL Brener)) (UniProt Q4DSP6).
T4 sequence (whole entry): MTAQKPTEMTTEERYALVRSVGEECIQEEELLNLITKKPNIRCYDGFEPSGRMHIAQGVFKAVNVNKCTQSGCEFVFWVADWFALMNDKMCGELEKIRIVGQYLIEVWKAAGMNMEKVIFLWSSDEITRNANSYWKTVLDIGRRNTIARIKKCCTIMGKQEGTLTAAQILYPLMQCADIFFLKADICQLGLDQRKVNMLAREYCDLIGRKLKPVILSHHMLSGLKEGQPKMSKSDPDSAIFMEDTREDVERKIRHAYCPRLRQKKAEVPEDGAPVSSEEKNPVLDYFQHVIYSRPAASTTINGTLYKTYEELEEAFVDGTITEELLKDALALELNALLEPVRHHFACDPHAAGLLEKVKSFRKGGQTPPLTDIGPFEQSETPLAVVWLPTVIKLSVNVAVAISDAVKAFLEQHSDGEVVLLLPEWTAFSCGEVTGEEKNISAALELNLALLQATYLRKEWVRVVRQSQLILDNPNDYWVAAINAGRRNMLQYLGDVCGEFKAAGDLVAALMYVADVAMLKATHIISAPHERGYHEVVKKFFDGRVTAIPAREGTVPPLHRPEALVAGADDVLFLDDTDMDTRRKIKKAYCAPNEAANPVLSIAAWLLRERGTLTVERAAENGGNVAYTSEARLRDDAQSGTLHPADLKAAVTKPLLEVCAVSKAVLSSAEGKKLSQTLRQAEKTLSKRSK
The test can be described thus: Trypanosoma cruzi tyrosyl tRNA synthetase (TcYRS) _High Tyrosine SOP. Note: in the data most compounds retested in dose-response had high values. The test is classed as functional. The conditions noted are these: 30 µM.

Test [8] deals with T4, Tyrosyl-tRNA synthetase, putative (Trypanosoma cruzi (strain CL Brener)). The test can be described thus: Trypanosoma cruzi tyrosyl tRNA synthetase (TcYRS) SOP. The conditions noted are these: 30 µM. The test is classed as functional.
The target in test [9] is Chromo domain-containing protein 1 (Saccharomyces cerevisiae (strain ATCC 204508 / S288c) (Baker's yeast)) (UniProt P32657). The test can be described thus: ScCHD-1 Enzyme Inhibition Assay. Note: in the data most compounds retested in dose-response had high values. The conditions noted are these: 30 µM. The format is functional.

The structures appear in SMILES notation. For some of these results: Results with a measured potency or affinity are listed apart.

Chain of Protein translocase subunit SecA (Escherichia coli (strain K12)) (P10408 whole entry): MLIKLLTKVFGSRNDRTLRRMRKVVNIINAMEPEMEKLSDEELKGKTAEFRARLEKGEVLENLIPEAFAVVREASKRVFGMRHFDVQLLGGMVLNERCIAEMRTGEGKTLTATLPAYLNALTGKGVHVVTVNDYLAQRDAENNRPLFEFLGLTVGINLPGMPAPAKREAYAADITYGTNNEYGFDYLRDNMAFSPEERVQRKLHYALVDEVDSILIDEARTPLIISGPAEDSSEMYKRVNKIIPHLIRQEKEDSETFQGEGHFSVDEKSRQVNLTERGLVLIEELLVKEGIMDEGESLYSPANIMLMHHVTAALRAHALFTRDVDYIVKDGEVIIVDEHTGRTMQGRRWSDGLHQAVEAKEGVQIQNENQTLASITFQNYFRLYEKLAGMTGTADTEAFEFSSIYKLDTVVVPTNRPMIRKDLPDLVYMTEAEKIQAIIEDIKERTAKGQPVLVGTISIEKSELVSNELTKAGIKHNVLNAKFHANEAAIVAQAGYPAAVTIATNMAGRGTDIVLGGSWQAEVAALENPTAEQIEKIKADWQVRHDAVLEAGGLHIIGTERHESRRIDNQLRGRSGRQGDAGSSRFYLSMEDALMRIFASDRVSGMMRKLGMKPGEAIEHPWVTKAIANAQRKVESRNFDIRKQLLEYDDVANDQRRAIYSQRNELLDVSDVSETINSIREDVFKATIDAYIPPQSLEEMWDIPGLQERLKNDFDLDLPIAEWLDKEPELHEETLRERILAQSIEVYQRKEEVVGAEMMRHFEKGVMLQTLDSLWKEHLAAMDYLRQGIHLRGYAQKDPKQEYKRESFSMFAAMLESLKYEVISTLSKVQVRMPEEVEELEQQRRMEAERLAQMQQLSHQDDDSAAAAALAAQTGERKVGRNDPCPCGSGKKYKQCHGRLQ
Chain of Sialic acid-binding Ig-like lectin 9 (Homo sapiens) (Q9Y336 whole entry): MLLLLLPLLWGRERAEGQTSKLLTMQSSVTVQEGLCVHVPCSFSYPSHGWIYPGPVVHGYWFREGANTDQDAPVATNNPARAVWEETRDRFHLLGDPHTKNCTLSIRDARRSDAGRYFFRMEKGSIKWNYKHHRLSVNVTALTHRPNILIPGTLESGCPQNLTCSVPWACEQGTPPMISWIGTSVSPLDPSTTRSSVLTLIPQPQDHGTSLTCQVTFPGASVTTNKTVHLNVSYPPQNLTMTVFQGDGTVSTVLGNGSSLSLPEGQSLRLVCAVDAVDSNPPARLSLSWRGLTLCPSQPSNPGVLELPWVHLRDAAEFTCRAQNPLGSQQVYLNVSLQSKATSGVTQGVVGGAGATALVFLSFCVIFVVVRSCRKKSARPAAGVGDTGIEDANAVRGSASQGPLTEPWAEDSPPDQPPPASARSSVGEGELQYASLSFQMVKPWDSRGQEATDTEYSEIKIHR
Chain of Chromo domain-containing protein 1 (Saccharomyces cerevisiae (strain ATCC 204508 / S288c) (Baker's yeast)) (P32657 whole entry, the tested form may be a part): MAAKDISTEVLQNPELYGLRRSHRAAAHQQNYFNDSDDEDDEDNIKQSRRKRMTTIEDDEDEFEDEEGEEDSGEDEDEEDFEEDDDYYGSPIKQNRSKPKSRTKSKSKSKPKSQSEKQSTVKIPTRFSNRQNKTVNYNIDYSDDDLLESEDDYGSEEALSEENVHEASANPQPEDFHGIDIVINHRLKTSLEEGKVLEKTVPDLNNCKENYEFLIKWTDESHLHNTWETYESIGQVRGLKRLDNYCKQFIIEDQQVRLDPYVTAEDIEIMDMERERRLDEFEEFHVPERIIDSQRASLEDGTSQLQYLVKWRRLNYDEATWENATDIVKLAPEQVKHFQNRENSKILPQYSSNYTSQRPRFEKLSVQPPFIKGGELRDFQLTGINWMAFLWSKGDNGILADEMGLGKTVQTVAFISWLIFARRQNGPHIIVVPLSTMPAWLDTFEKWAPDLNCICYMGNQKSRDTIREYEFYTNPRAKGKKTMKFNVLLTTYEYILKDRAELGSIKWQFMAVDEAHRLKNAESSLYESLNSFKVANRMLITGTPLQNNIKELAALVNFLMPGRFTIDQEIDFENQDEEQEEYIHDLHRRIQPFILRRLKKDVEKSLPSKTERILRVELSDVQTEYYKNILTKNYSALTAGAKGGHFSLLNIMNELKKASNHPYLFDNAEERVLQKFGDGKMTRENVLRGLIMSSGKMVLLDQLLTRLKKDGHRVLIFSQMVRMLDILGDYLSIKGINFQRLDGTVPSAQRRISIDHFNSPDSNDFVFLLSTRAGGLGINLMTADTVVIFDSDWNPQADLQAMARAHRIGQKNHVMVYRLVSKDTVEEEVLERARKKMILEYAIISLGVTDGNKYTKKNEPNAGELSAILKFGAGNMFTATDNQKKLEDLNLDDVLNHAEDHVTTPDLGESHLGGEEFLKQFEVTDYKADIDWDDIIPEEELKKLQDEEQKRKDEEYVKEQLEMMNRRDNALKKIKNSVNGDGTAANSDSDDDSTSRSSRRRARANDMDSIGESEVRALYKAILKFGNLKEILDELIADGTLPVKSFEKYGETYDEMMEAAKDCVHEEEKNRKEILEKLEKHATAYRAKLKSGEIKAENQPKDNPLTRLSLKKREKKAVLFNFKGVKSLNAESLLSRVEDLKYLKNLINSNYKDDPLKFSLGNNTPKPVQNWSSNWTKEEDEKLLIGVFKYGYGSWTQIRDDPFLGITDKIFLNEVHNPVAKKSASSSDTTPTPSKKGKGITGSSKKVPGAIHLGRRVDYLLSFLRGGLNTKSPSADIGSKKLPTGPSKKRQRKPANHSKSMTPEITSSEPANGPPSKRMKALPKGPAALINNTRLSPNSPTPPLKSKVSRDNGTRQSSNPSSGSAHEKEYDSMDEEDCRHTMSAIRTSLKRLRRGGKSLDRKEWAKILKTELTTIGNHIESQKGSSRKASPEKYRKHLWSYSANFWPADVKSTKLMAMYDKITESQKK

Turning to `O=C(NCCNCC1CNc2ccnn2C1)c1ccc(F)cc1` (stereo not drawn), the Percent Effect in test [1] was -2.2%; in test [2], 8.11%; in [3] it was -6.99%; in test [4], 25.4%; in the test with Trypanosoma cruzi it was 8.3%; in test [5] it was 0.476%. In addition, the Percent Effect in test [6] is 11.6%; in the test filed under Homo sapiens it was -0.126%; in [7], 5.82%; in [8], 14.6%; in [9], -2.41%.

Consider `CC(C)CNC(=O)[C@H]1CCS(=O)(=O)[C@@H]2CN(Cc3ccc(Cl)cc3)C[C@H]12`, for which the Percent Effect in [1] was -2.67%; in [2] it was 2.7%; in test [3] it was -1.66%; in [4] it was -4.02%; in the test with Trypanosoma cruzi, 1.17%; in [5], 2.5%. In addition, the Percent Effect in test [6] was 22.7%; in the test filed under Homo sapiens, -6.94%; in [7], 11.9%; in test [8] it was 13.4%; in test [9] it was -1.05%.

`Cc1cnn(CC2CCCN2Cc2nccn2C)c1` (stereo not drawn): the Percent Effect in test [1] was -3.05%; in test [2] it was -16.5%; in test [3], -3.78%; in test [4], -0.409%; in the test with Trypanosoma cruzi, 3.59%; in test [5] it was 1.5%. Besides, the Percent Effect is 3.94% in [6]; 4.67% in the test listed under Homo sapiens; 4.17% in test [7]; 5.06% in [8]; -13.2% in test [9].

Take `Cc1ccc2cnn(CCC(=O)Nc3c(C)nn(C)c3C)c2c1`: the Percent Effect in test [1] is -3.51%; in [2], 5.2%; in test [3], 2.92%; in test [4] it was 2.18%; in the test with Trypanosoma cruzi, -4.03%; in test [5], -4.14%. In addition, the Percent Effect was 5.16% in [6]; -0.975% in the test filed under Homo sapiens; 2.15% in test [7]; 8.64% in test [8]; -0.912% in [9].

As to `CC(O)CN1CCN(Cc2nnc(C3CC3)o2)CC1` (stereo not drawn), the Percent Effect in [1] is -2.68%; in [2] it was 22.8%; in test [3] it was -5.24%; in [4], -11.8%; with Trypanosoma cruzi, 6.7%; in test [5], 4.56%. Besides, the Percent Effect was 15% in test [6]; -18.4% in the test listed under Homo sapiens; 6.4% in test [7]; 21.5% in test [8]; -4.52% in [9].

For `Cc1nccn1C1CCCN(C(=O)c2ccc(N3CCCC3)nn2)C1` (stereo not drawn), the Percent Effect is -4.79% in [1]; 10.5% in [2]; -5.31% in [3]; 8.97% in test [4]; 1.59% with Trypanosoma cruzi; -0.719% in [5]. Further, the Percent Effect in test [6] was -4.65%; in the test filed under Homo sapiens it was 2.56%; in test [7], 4.43%; in [8] it was 11.1%; in test [9] it was -6.5%.

`Cn1cnnc1C1CCCN(C(=O)c2n[nH]c3ccccc23)C1` (stereo not drawn): the Percent Effect in test [1] is -3.18%; in test [2], 18.2%; in test [3], -8.06%; in test [4], -14.8%; with Trypanosoma cruzi, 5.19%; in test [5] it was -3.16%. Moreover, the Percent Effect in test [6] was 13.8%; in the test listed under Homo sapiens, -1.86%; in [7] it was 8.57%; in test [8], 32.9%; in test [9] it was -21.5%.

As to `NC(=O)C1CCN(C(=O)NCc2ccccc2Cn2cncn2)CC1`, the Percent Effect in [1] was -3.59%; in test [2], 5.41%; in test [3], 4.01%; in test [4], 0.839%; with Trypanosoma cruzi it was -3.86%; in test [5], 0%. In addition, the Percent Effect in test [6] is 10.2%; in the test listed under Homo sapiens it was 1.83%; in [7], 2.65%; in test [8] it was 7.32%; in test [9], -1.94%.

The values are drawn from ChEMBL document CHEMBL3988442, “University of Dundee, Small-Polar-MMV Screening Library” (2021).
